We go through 30 compounds from the supplement of paper PMC6522484.

± gives the standard deviation of the averaged measurements.

In experiment [1] the test system is DLD1. The experiment is described as follows: cell viability (CellTiter-Glo) relative to plate median (fraction of plate median); higher = more viable cells. To be noted: 5 µM; treatment time 24 h; reporter: 7TFP. The gist of the method:
(§1)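 Colorectal cancer lines with stably integrated lentiviral TCF/Wnt firefly luciferase reporters received library compounds at a final 5 µM, 24 h after seeding into 384-well plates, for a 24 h exposure. Reported figures are plate-median-normalised firefly luciferase or CellTiterGlo luminescence per well. They average two independent replicates.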

For experiment [2], the system named is HCT116. The experiment is described as above. To be noted: 5 µM; treatment time 24 h; reporter: TCF4/Wnt. The gist of the method:
as §1

Experiment [3] deals with SW480. The experiment is described as above. The note with it: 5 µM; treatment time 24 h; reporter: 7TFP. The gist of the method: as §1
Experiment [4] relates to DLD1. The experiment is described as follows: TCF/Wnt firefly luciferase reporter signal relative to plate median (fraction of plate median); higher = higher Wnt reporter signal. To be noted: 5 µM; treatment time 24 h; reporter: 7TFP. The gist of the method:
as §1

For experiment [5], the system named is SW480. The description is as above. To be noted: 5 µM; treatment time 24 h; reporter: 7TFP. The gist of the method:
as §1

As to `COc1cc(O)c(C(C)=O)c(OC)c1`, the cell viability came out at 1.12 ± 0.11 in experiment [1], 1.03 ± 0.059 in experiment [2] and 1.055 ± 0.0071 in experiment [3]. In addition, the “TCF/Wnt firefly luciferase reporter signal” value in experiment [4] is 0.978 ± 0.19; in experiment [5], 0.983 ± 0.11.
Taken in the same sequence, the figures for `OC[C@H]1O[C@@H](O[C@@H]2[C@@H](CO)OC(O)(CO)[C@H]2O)[C@H](O)[C@@H](O)[C@H]1O` (mixture of isomers) were 0.999 ± 0.0014, 0.99 ± 0.028, 0.984 ± 0.0028, 1.07 ± 0.18 and 1.02 ± 0.034.
In the same order, the values of `COC(=O)Nc1nc2cc([S+]([O-])c3ccccc3)ccc2[nH]1` (stereo not given) are 0.921 ± 0.093, 0.869 ± 0.054, 1.01 ± 0.08, 0.983 ± 0.052 and 0.885 ± 0.12.
Taken in the same sequence, the figures for `O=C(/C=C(\O)c1ccccc1)c1ccccc1O` [2',beta-DIHYDROXYCHALCONE] were 1.07 ± 0.16, 1.17 ± 0.16, 1.08 ± 0.014, 1.01 ± 0.17 and 1.1 ± 0.021.
Turning to `CCN(CCO)CCCC(C)Nc1ccnc2cc(Cl)ccc12` (stereo not given), the results for the cell viability in experiment [1], in experiment [2] and in experiment [3] were 1.05 ± 0.097, 0.998 ± 0.1 and 0.986 ± 0.0057, respectively. The results for the “TCF/Wnt firefly luciferase reporter signal” value in experiment [4] and in experiment [5] were 1.02 ± 0.076 and 1.045 ± 0.0071, respectively.
In the same order, the values of `CCS(=O)(=O)CCn1c([N+](=O)[O-])cnc1C` are 0.965 ± 0.019, 0.975 ± 0.014, 1.01 ± 0.032, 0.869 ± 0.0028 and 0.862 ± 0.059.
In the same order, the values of `CNS(=O)(=O)Cc1ccc2[nH]cc(CCN(C)C)c2c1` are 1.08 ± 0.099, 1.07 ± 0.05, 0.9885 ± 0.0078, 1.07 ± 0.099 and 1.07 ± 0.028.
Taken in the same sequence, the figures for `COC1=CC(=O)C(O)=C/C1=C\C=C\c1ccccc1` were 1 ± 0.013, 1.06 ± 0.12, 1 ± 0.057, 1.1 ± 0.064 and 0.905 ± 0.1.
For the compound `COc1cc(C)c2c(=O)cc(-c3ccccc3)oc2c1`, the cell viability amounted to 0.991 ± 0.027 in experiment [1], 0.884 ± 0.083 in experiment [2] and 1 ± 0.041 in experiment [3]. Also, the entries for the “TCF/Wnt firefly luciferase reporter signal” value in experiment [4] and in experiment [5] were 1.18 ± 0.092 and 1.14 ± 0.014, respectively.
Taken in the same sequence, the figures for `O=c1c(O)c(-c2ccc(O)cc2O)oc2cc(O)cc(O)c12` were 1.11 ± 0.11, 1.155 ± 0.0071, 1.15, 1.11 ± 0.099 and 1.11 ± 0.15.
In the same order, the values of `Clc1ccc2c(c1)CCc1cccnc1C2=C1CCNCC1` are 0.992 ± 0.011, 1.07 ± 0.021, 0.97 ± 0.021, 1 ± 0.015 and 1.12 ± 0.014.
In the same order, the values of `COc1cc(/C=C/C(=O)O)ccc1O` [Ferulic acid (Biofocus)] are 0.923 ± 0.17, 1.05 ± 0.028, 1.02 ± 0.014, 0.962 ± 0.012 and 1.04 ± 0.069.
For `CN(C)C(=N)NC(=N)N`, the cell viability in experiment [1] came to 0.966 ± 0.076; in experiment [2] it was 1.003 ± 0.0099; in experiment [3], 1.01 ± 0.025. Moreover, the “TCF/Wnt firefly luciferase reporter signal” value was found to be 1.03 ± 0.13 in experiment [4] and 1 ± 0.054 in experiment [5].
As for `C/C=C/CCC(=O)c1c(C)c(O)c(O)c(C)c1O` [Sohirnone C], the cell viability is 1.11 ± 0.05 in experiment [1], 0.995 ± 0.035 in experiment [2] and 1.05 ± 0.057 in experiment [3]. Moreover, the “TCF/Wnt firefly luciferase reporter signal” value was found to be 1.07 ± 0.014 in experiment [4] and 1.08 ± 0.071 in experiment [5].
For `NCCCCC(=O)O`, the cell viability in experiment [1] is 0.9365 ± 0.0021; in experiment [2] it was 0.981 ± 0.098; in experiment [3] it was 1.03 ± 0.021. The “TCF/Wnt firefly luciferase reporter signal” value in experiment [4] was 1.06 ± 0.19; in experiment [5], 0.9645 ± 0.00071.
Regarding `C[C@@H]1C/C=C2\SC[C@@H](NC(=O)c3coc(n3)C[C@H](O)C[C@H](O)/C=C/C=C/CNC2=O)C(=O)O1` [Griseoviridin], the cell viability in experiment [1] was found to be 0.995 ± 0.021; in experiment [2], 1.04 ± 0.05; in experiment [3], 1.01 ± 0.021. For the same compound, the “TCF/Wnt firefly luciferase reporter signal” value worked out at 0.873 ± 0.12 in experiment [4] and 0.957 ± 0.034 in experiment [5].
Taken in the same sequence, the figures for `Cc1c(Cl)cccc1Nc1ccccc1C(=O)O` were 0.981 ± 0.041, 1.04 ± 0.014, 0.914 ± 0.039, 0.979 ± 0.12 and 0.862 ± 0.022.
In the case of `O=S(=O)(O)c1cc(N=C=S)ccc1/C=C/c1ccc(N=C=S)cc1S(=O)(=O)O`, the cell viability in experiment [1] amounted to 0.952 ± 0.046; in experiment [2] it was 0.9585 ± 0.0064; in experiment [3], 1.01 ± 0.03. Moreover, the “TCF/Wnt firefly luciferase reporter signal” value in experiment [4] came out at 0.981 ± 0.11; in experiment [5] it was 1.05 ± 0.064.
As to `CC(CCC(=O)O)C1CCC2C3CCC4CC(O)CCC4(C)C3C=CC12C` (stereo not given), the cell viability in experiment [1] came to 1.03 ± 0.021; in experiment [2], 0.943 ± 0.12; in experiment [3], 1.005 ± 0.0071. Moreover, the “TCF/Wnt firefly luciferase reporter signal” value in experiment [4] is 0.902 ± 0.071; in experiment [5], 0.964 ± 0.02.
In the same order, the values of `COc1ccc(-c2coc3cc(O)ccc3c2=O)c(O)c1O` are 1.02 ± 0.035, 0.993 ± 0.038, 1.03 ± 0.014, 1 ± 0.079 and 1.09 ± 0.028.
In the case of `NC(=O)c1cc[n+](CC2=C(C(=O)O)N3C(=O)[C@@H](NC(=O)[C@@H](c4ccccc4)S(=O)(=O)[O-])[C@H]3SC2)cc1`, the cell viability was found to be 1.01 ± 0.055 in experiment [1], 0.983 ± 0.067 in experiment [2] and 1.07 ± 0.085 in experiment [3]. Further, the “TCF/Wnt firefly luciferase reporter signal” value in experiment [4] was 0.967 ± 0.17; in experiment [5], 0.9605 ± 0.0078.
For `CN(C)CCOC(C)(c1ccccc1)c1ccccn1` (stereo not given), the cell viability in experiment [1] was found to be 1.1 ± 0.2; in experiment [2], 0.947 ± 0.1; in experiment [3], 1.04 ± 0.042. In addition, the “TCF/Wnt firefly luciferase reporter signal” value in experiment [4] is 0.999 ± 0.016; in experiment [5] it was 1.04 ± 0.014.
Taken in the same sequence, the figures for `O=C1c2c(O)cccc2Cc2cccc(O)c21` were 0.945 ± 0.025, 1.02 ± 0.074, 1.08 ± 0.05, 0.988 ± 0.031 and 0.933 ± 0.017.
Take `C/C=C/CCC(=O)c1cc(C)c(O)cc1O` [Sohirnone A]: the cell viability in experiment [1] was determined as 1.04 ± 0.09; in experiment [2], 1.06 ± 0.1; in experiment [3], 0.9585 ± 0.0078. Further, the results for the “TCF/Wnt firefly luciferase reporter signal” value in experiment [4] and in experiment [5] were 1.02 ± 0.082 and 0.969 ± 0.044, respectively.
With `CCCCCCCCCCCC[C@@H](C(=O)O)[C@H](C)C(=O)O`, the cell viability in experiment [1] was 1.005 ± 0.0071; in experiment [2] it was 1.08 ± 0.25; in experiment [3], 1 ± 0.028. Moreover, the “TCF/Wnt firefly luciferase reporter signal” value in experiment [4] worked out at 0.944 ± 0.11; in experiment [5], 1.03.
In the same order, the values of `O=C(O)CCNC(=O)c1ccccc1` are 1.04 ± 0.035, 1.035 ± 0.0071, 1 ± 0.026, 0.972 ± 0.0099 and 1.005 ± 0.0071.
In the same order, the values of `CC(=O)Oc1ccc(C(c2ccc(OC(C)=O)cc2)c2ccccn2)cc1` are 0.806 ± 0.057, 0.931 ± 0.15, 1.1 ± 0.092, 0.65 ± 0.098 and 1.03 ± 0.085.
For the compound `COc1ccc(CN(CCN(C)C)c2ncccn2)cc1`, the cell viability in experiment [1] was determined as 0.994 ± 0.0057; in experiment [2] it was 0.969 ± 0.086; in experiment [3] it was 1 ± 0.055. Further, the “TCF/Wnt firefly luciferase reporter signal” value in experiment [4] was 0.9635 ± 0.00071; in experiment [5], 0.931 ± 0.021.
In the same order, the values of `COc1cc(OC)c(C(C)=O)c(O)c1C` are 0.992 ± 0.026, 0.977 ± 0.1, 1.045 ± 0.0071, 0.94 ± 0.11 and 0.885 ± 0.016.
In the same order, the values of `NC1(C(=O)O)CCCC1` are 0.9495 ± 0.00071, 1.02 ± 0.035, 0.9955 ± 0.0064, 1.02 ± 0.081 and 1.055 ± 0.0071.
